25 compounds from PubChem BioAssay AID720723 (Molecular Libraries Program, Specialized Chemistry Center, …, 2013) can be followed below.

Active and inactive are the calls of the source. No cut-off is given here; in the data, nearly all actives have IC50 up to about 87 µM. A value given as a limit tells only on which side of the number the result lay.

The experiment is described as follows: rhodamine 123 fluorescence quenching, dose response, artefact control for mitochondrial permeability transition pore inhibitor project, biochemical, dry powder samples (AID 720723). To be noted: Rhodamine 123 fluorescence quenching counterscreen, cell-free. For orientation: A counterscreen serves to expose hits that act by an unwanted route or on another target.
Consider `COc1cc(NC(=O)c2cc(-c3cccc(O)c3)on2)cc(OC)c1OC`, for which the IC50 is > 100 µM (inactive).
Regarding `CC(C)(C)c1ccccc1OCCCCCNCCO`, the half-maximal inhibitory concentration (IC50) was 42.8 µM (active).
In the case of `CNCCC=C1c2ccccc2CCc2ccccc21`, the IC50 is > 100 µM (inactive).
`COC(=O)c1c(NC(=O)C2CCCCC2)sc2c1CC(C)(C)NC2(C)C`: the concentration for half-maximal inhibition (IC50) is 48.1 µM (active).
Turning to `C=CCNCCOCCOc1ccc(Cl)cc1C(C)(C)C`, the IC50 is 21.9 µM (active).
Regarding `Cc1cc(C)c2nc(N(CCCN(C)C)C(=O)c3ccc(S(=O)(=O)N4CCCCCC4)cc3)sc2c1`, the IC50 is 20.9 µM (active).
As to `COc1cc(CNCCO)cc(Cl)c1OCc1ccccc1Cl`, the IC50 was 31.5 µM (active).
Then `Cc1cc(C)c2nc(N(CCCN(C)C)C(=O)C3=COCCO3)sc2c1`, with > 101 µM (inactive).
With `CCOC(=O)N1CCN(S(=O)(=O)c2ccc(C(=O)N(CCCN(C)C)c3nc4c(C)c(C)ccc4s3)cc2)CC1`, the IC50 was 56.8 µM (active).
Turning to `Cc1ccc2nc(N(CCN(C)C)C(=O)/C=C/c3cccs3)sc2c1`, the IC50 was > 100 µM (inactive).
In the case of `N#Cc1c(NCCN)nc(-c2ccco2)c2c1CCCC2`, the IC50 is 82.5 µM (active).
Then `C=CCNCCCOc1ccc(C)cc1Br`, with 69.6 µM (active); and `CCN(CC)CCCN=Cc1c(O)n(Cc2ccccc2)c(=O)c2ccccc12`, with > 100 µM (inactive).
Regarding `CN1CCC[C@@H]1CCO[C@](C)(c1ccccc1)c1ccc(Cl)cc1`, the IC50 was 27.5 µM (active).
`N=c1sccn1CC(=O)Nc1cccc(Oc2ccccc2)c1`: the IC50 was 54.4 µM (active).
With `Cc1ccc2nc(N(CCCN(C)C)C(=O)CCc3ccccc3)sc2c1`, the IC50 was 34.1 µM (active).
For the compound `C=CCNCCOc1ccc(C(C)(C)c2ccccc2)cc1`, the 50% inhibitory concentration (IC50) was 41.6 µM (active).
For `COc1ccc(-n2cc(CNC3CCN(C)CC3)c(-c3cccc(F)c3)n2)cc1`, the IC50 was > 100 µM (inactive).
The result for `CC1CCCN(CCC(=O)c2ccc(Br)cc2)C1` (stereo not given) reads 85.8 µM (active); that for `CCN(CC)c1ccc(NC(=O)c2cc(Cl)ccc2OC)cc1`, 41.2 µM (active).
Then `COc1ccc(Cl)cc1C(=O)Nc1ccc(CN2CCCCC2)cc1`, with 85.9 µM (active); and `O=C(CC1NCCc2ccccc21)Nc1ccc(Cl)cc1` (stereo not given), with 82.4 µM (active).
Then `COc1ccc(C)c2sc(N(CCCN(C)C)C(=O)CS(=O)(=O)c3ccc(F)cc3)nc12`, with 87.8 µM (active).
Consider `COCCCNCCCOc1ccc(Cl)cc1C(C)(C)C`, for which the concentration for half-maximal inhibition (IC50) is 42.3 µM (active).
On to `CN(C)CCCN1c2ccccc2Sc2ccc(Cl)cc21`, for which the IC50 was > 100 µM (inactive).

As usually defined, the IC50 is the concentration at which inhibition is half-maximal.
